Over roughly 81,000 sequences, “one-hybrid fitness for binding NBS DNA” has its median near -0.1; the highest 2% begin near 0.36. This excerpt belongs to a sample that is enriched for the highest values.
B1: Caulobacter ParB omega fusion; a variant is named by its letters at X, in order, B8GW30 (parent)
chain: MESVVVGEPGMSEGRRGLGRGLSALLGEVDAAPAQAPGEQLGGSREAPIEILQRNPDQPRRTFREEDLEDLSNSIREKGVLQPILVRPSPDTAGEYQIVAGERAWRAAQRAGLKTVPIMVRELDDLAVLEIGIIENVQRADLNVLEEALSYKVLMEKFERTQENIAQTIGKSXSHVANXMRLLXLPDEVQSYLVSGELTAXHARAIAAAADPVALAKQIIEGGLSVRETEALARKAPNLSAGKSKGGRPPRVKDTDTQALESDLSSVLGLDVSIDHRGSTGTLTITYATLEQLDDLCNRLTRGI

Variants of: B1
Experiment: one-hybrid fitness for binding NBS DNA (the Noc-binding site; scaled: cognate 1, non-cognate 0); higher = stronger binding
Settings: with NBS DNA site
Summary of the method: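 Caulobacter ParB libraries with four specificity codons randomised were screened by bacterial one-hybrid selection in the E. coli USO strain, using a HIS3 reporter whose site lies 19 bp from the promoter. Selection ran for 48 hours at 37°C on M9 lacking histidine, with 0.1 mM IPTG and 5 mM 3-AT. Plasmids were Illumina-sequenced before and after selection, three replicate libraries were pooled, and variants with under 10 reads were dropped. Fitness is the log change in each variant's read ratio to wild type, rescaled against the cognate and non-cognate sites.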

one-hybrid fitness for binding NBS DNA, 0.319:
QLWR

one-hybrid fitness for binding NBS DNA, 0.273:
RRQM

one-hybrid fitness for binding NBS DNA, 0.436:
RRYH

one-hybrid fitness for binding NBS DNA, 0.808:
RRRH

one-hybrid fitness for binding NBS DNA, 0.23:
RRWM

one-hybrid fitness for binding NBS DNA, 0.406:
QTVS

one-hybrid fitness for binding NBS DNA, 0.46:
RCRH

one-hybrid fitness for binding NBS DNA, 0.25:
RRRL

one-hybrid fitness for binding NBS DNA, 0.373:
QLHS

one-hybrid fitness for binding NBS DNA, 0.661:
RRTS

one-hybrid fitness for binding NBS DNA, 0.405:
QCKI
QKWD

one-hybrid fitness for binding NBS DNA, 0.36:
RRGY

one-hybrid fitness for binding NBS DNA, 0.339:
RRTN

one-hybrid fitness for binding NBS DNA, 0.761:
RRLT

one-hybrid fitness for binding NBS DNA, 0.313:
RRNQ

one-hybrid fitness for binding NBS DNA, 0.796:
QRWR

one-hybrid fitness for binding NBS DNA, 0.275:
QRCF

one-hybrid fitness for binding NBS DNA, 0.274:
RRNK

one-hybrid fitness for binding NBS DNA, 0.203:
RCSH

one-hybrid fitness for binding NBS DNA, 0.783:
QTKS

one-hybrid fitness for binding NBS DNA, 0.284:
RRSQ

one-hybrid fitness for binding NBS DNA, 0.378:
RRTY

one-hybrid fitness for binding NBS DNA, 0.732:
RRGT

one-hybrid fitness for binding NBS DNA, 0.365:
QSWR

one-hybrid fitness for binding NBS DNA, 0.381:
QSHS
RTLS

one-hybrid fitness for binding NBS DNA, 0.529:
QTWR

one-hybrid fitness for binding NBS DNA, 0.502:
QCHS

one-hybrid fitness for binding NBS DNA, 0.52:
QRCH
QRKI

one-hybrid fitness for binding NBS DNA, 0.362:
RRHG

one-hybrid fitness for binding NBS DNA, 0.382:
QRCQ
RSKC

one-hybrid fitness for binding NBS DNA, 0.277:
RTRN

one-hybrid fitness for binding NBS DNA, 0.475:
RTSS

one-hybrid fitness for binding NBS DNA, 0.776:
RRST

one-hybrid fitness for binding NBS DNA, 0.294:
RRHM
RRPH

one-hybrid fitness for binding NBS DNA, 0.403:
QMWR

one-hybrid fitness for binding NBS DNA, 0.491:
RTYS

one-hybrid fitness for binding NBS DNA, 0.651:
RTRS

one-hybrid fitness for binding NBS DNA, ≤ 0.2:
KDMM
CVAL
PSKH
NIHC
ILDT
GHDG
NTKH
NTKS
QPKD
QTVD
DTKS
LKPK
HFKG
MFQS
CVRD
CFTS
THAL
VGWS
YYSE
CALW
QTVP
QTVN
MGCR
YYNE
SVHI
PNPM
QLHN
QAHN
QLHD
QHHD
QAHH
QMHD
HRHV
IEST
VWYL
EEFL
ILLI
QSHH
QSHN
QPHS
CANC
RDTV
RCTY
RSTY
RRTP
RRTD
SLHR
ENTM
LGQD
KSNT
PNLF
YVMG
DWYR
LYTY
QAAG
APTR
PNAR
IYLD
QCCN
QSCM
QCCM
QCCC
QSCC
LFGC
DFND
HHDK
NKRM
EPHG
TMRV
KINT
AVTK
QSFM
YMRR
QGHN
AHIF
DQPR
VTFK
PKYY
QSCQ
ALAT
THPT
QRVI
QPKI
QRPI
QTFI
QTVI
KYRQ
YRRY
PRVL
QQIK
NLQI
TNPS
EPGN
FANT
SSVH
PPVW
SDIF
IYDC
RCET
RPET
DEAY
MGSC
KCYS
CWHL
DVFL
TRWG
YWSC
DRRT
RFLT
RGRT
TAWR
RMPQ
CKWG
MIPG
HFNT
GLSP
RPDT
RFCT
KAAL
VLTL
LFQI
MRVN
PPII
YTPG
RTND
RTLD
RTSN
RTSD
RTHD
RTLN
HINT
HQTT
ITQC
IHSS
SNIS
KRCM
FKNS
RTRP
RTYH
RTDH
IPNR
PSAG
DNSY
AIGW
RVDS
RVNN
RVNP
RVDT
RVND
WHSS
TLQF
SSCT
WSSA
LTMS
PEYD
YDIF
YRPY
RMVC
RKVC
RSYC
RSVC
RPKC
RMYC
RKPC
CIWR
TVCY
CPRV
GSGL
NLCF
RRSP
RRSD
APVD
VPVL
EKCM
GETM
NDTS
HEHG
WING
QRWD
QTWK
QTWC
QMWD
RLIM
HKDT
CTPT
QQGL
TSVS
LDTG
DILR
RKCV
QAWY
QPWR
QKWY
QKWM
QKWF
SITS
LTLV
SPPA
RPRH

one-hybrid fitness for binding NBS DNA, 0.785:
RRNT

one-hybrid fitness for binding NBS DNA, 0.247:
QTVH

one-hybrid fitness for binding NBS DNA, 0.49:
QCWR

one-hybrid fitness for binding NBS DNA, 0.576:
RVNT

one-hybrid fitness for binding NBS DNA, 0.332:
QCKP

one-hybrid fitness for binding NBS DNA, 0.223:
QRCE

one-hybrid fitness for binding NBS DNA, 0.77:
RRCT

one-hybrid fitness for binding NBS DNA, 0.389:
QRCC

one-hybrid fitness for binding NBS DNA, 0.643:
RRSS

one-hybrid fitness for binding NBS DNA, 0.451:
QMHS

one-hybrid fitness for binding NBS DNA, 0.228:
RRLM

one-hybrid fitness for binding NBS DNA, 0.266:
RLLS

one-hybrid fitness for binding NBS DNA, 0.304:
QIWR

one-hybrid fitness for binding NBS DNA, 0.755:
RRHT
RRDT

one-hybrid fitness for binding NBS DNA, 0.234:
KRKG

one-hybrid fitness for binding NBS DNA, 0.744:
QTKH

one-hybrid fitness for binding NBS DNA, 0.213:
RVDR

one-hybrid fitness for binding NBS DNA, 0.261:
QMWS

one-hybrid fitness for binding NBS DNA, 0.468:
QTKI

one-hybrid fitness for binding NBS DNA, 0.33:
QKWS

one-hybrid fitness for binding NBS DNA, 0.56:
QTKN

one-hybrid fitness for binding NBS DNA, 0.335:
RLKC
RSRH

one-hybrid fitness for binding NBS DNA, 0.521:
RVNS

one-hybrid fitness for binding NBS DNA, 0.397:
QRCM
QRCN

one-hybrid fitness for binding NBS DNA, 0.349:
RTWS

one-hybrid fitness for binding NBS DNA, 0.752:
RRQT

one-hybrid fitness for binding NBS DNA, 0.34:
RTIS

one-hybrid fitness for binding NBS DNA, 0.4:
RMKC

one-hybrid fitness for binding NBS DNA, 0.262:
RTHH

one-hybrid fitness for binding NBS DNA, 0.824:
RRWT

one-hybrid fitness for binding NBS DNA, 0.221:
QMHH

one-hybrid fitness for binding NBS DNA, 0.334:
RACT

one-hybrid fitness for binding NBS DNA, 0.348:
QAWR

one-hybrid fitness for binding NBS DNA, 0.509:
RRTH

one-hybrid fitness for binding NBS DNA, 0.54:
RTHS

one-hybrid fitness for binding NBS DNA, 0.386:
QHHS

one-hybrid fitness for binding NBS DNA, 0.536:
RTRH

one-hybrid fitness for binding NBS DNA, 0.55:
RVNR

one-hybrid fitness for binding NBS DNA, 0.343:
QRCG

one-hybrid fitness for binding NBS DNA, 0.391:
RKKC

one-hybrid fitness for binding NBS DNA, 0.439:
RRSH

one-hybrid fitness for binding NBS DNA, 0.462:
QKWR

one-hybrid fitness for binding NBS DNA, 0.215:
RRGK

one-hybrid fitness for binding NBS DNA, 0.296:
RREH

one-hybrid fitness for binding NBS DNA, 0.693:
QRCS

one-hybrid fitness for binding NBS DNA, 0.398:
QTKD
QAHS

one-hybrid fitness for binding NBS DNA, 0.37:
RCKC

one-hybrid fitness for binding NBS DNA, 0.534:
RTNS

one-hybrid fitness for binding NBS DNA, 0.356:
RRSN

one-hybrid fitness for binding NBS DNA, 0.314:
QSKI

one-hybrid fitness for binding NBS DNA, 0.249:
QRCP

one-hybrid fitness for binding NBS DNA, 0.281:
QIHS

one-hybrid fitness for binding NBS DNA, 0.214:
QHHH

one-hybrid fitness for binding NBS DNA, 0.268:
RRQQ

one-hybrid fitness for binding NBS DNA, 0.786:
RRRT

one-hybrid fitness for binding NBS DNA, 0.237:
RCTH
QRCD

one-hybrid fitness for binding NBS DNA, 0.219:
RCHH
RTDS
RRRE

one-hybrid fitness for binding NBS DNA, 0.41:
QTKP

one-hybrid fitness for binding NBS DNA, 0.769:
RRYT

one-hybrid fitness for binding NBS DNA, 0.698:
RRET

one-hybrid fitness for binding NBS DNA, 0.291:
RRSC

From a collection of fitness landscapes (doi:10.1016/j.celrep.2020.107928)
